SMILES strings stand for the structures. Calls of active or inactive are those of the source. The calls were made as follows: active = hit-call score of the fitted dose curve at least 0.9, where 1 is the maximum; inactive = score below 0.9.

Drawing on PubChem BioAssay AID2284142 (EPA ToxCast), this text covers AC50 for one compound.

Chain of human Adenosine Receptor A1 Agonism, ADORA1 (gene 134) (P30542 whole entry, looked up): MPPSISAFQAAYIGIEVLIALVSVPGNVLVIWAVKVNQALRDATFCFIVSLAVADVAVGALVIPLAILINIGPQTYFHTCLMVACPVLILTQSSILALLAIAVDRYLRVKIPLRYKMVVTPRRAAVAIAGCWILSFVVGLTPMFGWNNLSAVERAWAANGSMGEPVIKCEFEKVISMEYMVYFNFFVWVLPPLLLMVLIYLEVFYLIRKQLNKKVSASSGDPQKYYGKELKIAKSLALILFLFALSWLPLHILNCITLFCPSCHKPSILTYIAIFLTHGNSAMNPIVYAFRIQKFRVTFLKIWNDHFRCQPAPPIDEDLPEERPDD

For this assay, the target named is human Adenosine Receptor A1 Agonism, ADORA1 (gene 134) (UniProt P30542). The assay can be described thus: ERF_FR_GPCR_hADORA1: Eurofins (ERF) G Protein-Coupled Receptor (GPCR) Radioligand Binding LeadHunter Assay for human Adenosine Receptor A1 Agonism. Here is the method:
ERF_FR_GPCR_hADORA1 is a biochemical, single-readout assay that uses extracted gene-proteins in a cell-free assay. Measurements were taken 1 hour after chemical dosing in a 96-well plate. See A1 Human Adenosine GPCR Binding (Agonist Radioligand) Assay, Cerep.ERF_FR_GPCR_hADORA1 is an assay component calculated from the ERF_FR_GPCR_hADORA1 assay. It is designed to measure radioligand binding using a type of binding reporter as detected by scintillation counting with radiometry technology.Data from the assay component ERF_FR_GPCR_hADORA1 was analyzed at the assay endpoint, ERF_FR_GPCR_hADORA1, in the positive analysis fitting direction relative to DMSO as the negative control and baseline of activity. Using a type of binding reporter, […] activity can be used to understand changes in binding as they relate to gene ADORA1. To generalize the intended target to other relatable targets, this assay endpoint is annotated to the gpcr intended target family, where the subfamily is adenosine.
2) Dose Response: 90 ul of 10 mM stock -OR- 1 mg (pre-weighed) for a top concentration at 10 uM.
As to `O=C(/C=C/c1ccc(O)cc1)CC(=O)/C=C/c1ccc(O)cc1`, the AC50 is 1920 nM (active).
